From PubChem BioAssay (Tox21)
Inconclusive results are not listed. Entries that show only a call come without a potency. A number with no mark means an inactive call. Active and inactive are the calls of the source. The call rests on the fitted dose curve; in most records, active means well fitted cell-killing curve with a large enough effect in the repeat runs; inconclusive means weak or mixed curves, or effect the other way; inactive means no such curve, though single readings can be large or run the other way.

Assay: qHTS assay for small molecule activators of the heat shock response signaling pathway - cell viability counter screen (AID 743209); further: nearly all actives have a fitted effect of over 50% in size
Conditions: HSE-bla HeLa viability, CellTiter-Glo luminescence, 5 h; series mostly up to 62.6 µM; activity change, negative = cytotoxicity: at the top concentration
Source text: U.S. Tox21 Program National Center for Advancing Translational Sciences [NCATS] NIH Chemical Genomics Center [NCGC] U.S. Environmental Protection Agency [EPA] National Institutes of Environmental Health Sciences [NIEHS] National Toxicology Program [NTP] U.S. Food and Drug Administration [FDA] Tox21 Assay Overview: Various chemicals, environmental and physiological stress conditions may lead to the activation of heat shock response/ unfolded protein response (HSR/UPR). There are three heat shock transcription factors (HSFs) (HSF-1, -2, and -4) mediating transcriptional regulation of the human HSR. To identify the compounds that activate HSR signaling, HSE-bla HeLa cell line (Invitrogen, Carlsbad, CA, USA) containing a beta-lactamase reporter gene under the control of the heat shock response elements was used to screen Tox21 10K compound library. The cytotoxicity of the Tox21 compound library against the HSE-bla HeLa cell line was tested in parallel by measuring the cell viability using CellTiter-Glo assay (Promega, Madison, WI) in the same wells.
Tox21 Assay Protocol Summary: The CellSensor HSE-bla HeLa cells (Invitrogen, Carlsbad, CA, USA) were dispensed at 1500 cells/6uL/well into 1536-well black wall/clear bottom plates using a Multidrop combi (Thermo Fisher Scientific, Waltham, MA) dispenser. After the assay plates were incubated at 37 C and 5% CO2 overnight, 23 nL of compounds dissolved in DMSO, positive controls or DMSO only was transferred to the assay plate by a Pintool station (Kalypsys, San Diego, CA). The plates were incubated at 37 C for 5 h. After 1 uL of LiveBLAzerTM B/G FRET substrate was added using a Flying Reagent Dispenser (FRD, Beckman Coulter, Indianapolis, IN, USA), the plates were incubated at room temperature for 2.5 h, and fluorescence intensity was measured by an Envision plate reader (PerkinElmer, Shelton, CT). For cell viability readout that measures cytotoxicity, 3 ul/well of CellTiter-Glo reagent was added into the assay plates using a FRD. After 30 min incubation at room temperature, the luminescence intensity in the plates was measured using a ViewLux (PerkinElmer) plate reader.

Structure (SMILES) | Potency | activity change, negative = cytotoxicity
C[C@]12C=CC(=O)C=C1CC[C@H]1[C@@H]3C[C@@H](O)[C@](O)(C(=O)CO)[C@@]3(C)C[C@H](O)[C@@]12F | inactive | 
NCCS(=O)(=O)O | inactive | 
COc1ccc(C(=O)c2ccccc2O)c(O)c1 |  | -7.12%
c1ccc2c(c1)[nH]c1ccccc12 | inactive | 
CCC(=O)O[C@H]1[C@H](O[C@@H]2[C@@H](C)[C@H](O[C@H]3C[C@@](C)(OC)[C@@H](O)[C@H](C)O3)[C@@H](C)C(=O)O[C@H](CC)[C@@](C)(O)[C@H](O)[C@@H](C)C(=O)[C@H](C)C[C@@]2(C)O)O[C@H](C)C[C@@H]1N(C)C |  | 12.4%
CC/C=C\C/C=C\C/C=C\CCCCCCCC(=O)O | inactive | 
Nc1cc([N+](=O)[O-])ccc1C(=O)O | inactive | 
OC[C@H]1O[C@@H]2O[C@H]3[C@H](O)[C@@H](O)[C@@H](O[C@H]4[C@H](O)[C@@H](O)[C@@H](O[C@H]5[C@H](O)[C@@H](O)[C@@H](O[C@H]6[C@H](O)[C@@H](O)[C@@H](O[C@H]7[C@H](O)[C@@H](O)[C@@H](O[C@H]1[C@H](O)[C@H]2O)O[C@@H]7CO)O[C@@H]6CO)O[C@@H]5CO)O[C@@H]4CO)O[C@@H]3CO | inactive | 
CN(C)C | inactive | 
Nc1ccc(N)c(Cl)c1 | inactive | 
CC(=O)Oc1c(C)c(C)c2c(c1C)CC[C@@](C)(CCC[C@H](C)CCC[C@H](C)CCCC(C)C)O2 |  | -5.26%
C=C1C[C@H]2[C@@H]3C=C(C)C4=CC(=O)CC[C@]4(C)[C@H]3CC[C@]2(C)[C@@]1(OC(C)=O)C(C)=O | inactive | 
COc1cc([C@H]2Oc3cc([C@H]4Oc5cc(O)cc(O)c5C(=O)[C@@H]4O)ccc3O[C@@H]2CO)ccc1O | inactive | 
C=CN1CCCC1=O | inactive | 
CC(=O)O[C@]1(C(C)=O)CC[C@H]2[C@@H]3C=C(Cl)C4=CC(=O)CC[C@]4(C)[C@H]3CC[C@@]21C | inactive | 
C=C[C@H]1CN2CC[C@H]1C[C@H]2[C@H](O)c1ccnc2ccc(OC)cc12 | inactive | 
c1ccc2ncccc2c1 | inactive | 
COC(=O)C(C)Oc1ccc(Oc2ncc(C(F)(F)F)cc2Cl)cc1 (stereo not given) |  | -0.591%
OC[C@@H](O)[C@@H](O[C@@H]1O[C@H](CO)[C@H](O)[C@H](O)[C@H]1O)[C@H](O)[C@@H](O)CO | inactive | 
Nc1ccc2c(c1)C(=O)c1ccccc1C2=O | inactive | 

Structure (SMILES) | Potency | activity change, negative = cytotoxicity
CC1=CC(C)(C)Nc2ccccc21 | inactive | 
C=C[C@H]1CN2CC[C@H]1C[C@@H]2[C@@H](O)c1ccnc2ccc(OC)cc12 | inactive | 
IC(I)I | inactive | 
CC(C)[N+](C)(CCOC(=O)C1c2ccccc2Oc2ccccc21)C(C)C | inactive | 
Cc1ccc(C)c(O)c1 | inactive | 
CC(=O)O[C@]1(C(C)=O)CC[C@H]2[C@@H]3C=C(C)C4=CC(=O)CC[C@]4(C)[C@H]3CC[C@@]21C | inactive | 
Oc1c(Cl)ccc(Cl)c1Cl | inactive | 
O=C1CCc2ccccc2O1 | inactive | 
CC(=O)OC(C)C | inactive | 
C[C@]12CC[C@@H]3c4ccc(O)cc4CC[C@H]3[C@@H]1CC[C@H]2O | inactive | 
Nc1ccc2c(O)cc(S(=O)(=O)O)cc2c1 | inactive | 
O=C(O)CCCCCCCCCCCC(=O)O | inactive | 
C1CN(SSN2CCOCC2)CCO1 |  | -6.23%
Nc1ccc(O)c(N)c1 | inactive | 
Clc1ccc(Sc2cc(Cl)c(Cl)cc2Cl)cc1 | inactive | 
[O-]/[N+](=N\O)c1ccccc1 | inactive | 
CCCCCC1C(=O)CCC1CC(=O)OC (stereo not given) | inactive | 
C[N+](C)(C)CCO | inactive | 
Cc1ccc(/C(=C\CN2CCCC2)c2ccccn2)cc1 | inactive | 
C=CCOC(=O)C(=C)C | inactive | 
